Compound activity: PubChem, National Center for Advancing Translational Sciences (NCATS)
Rows were chosen to be rich in hits. Some 1.6% of all compounds tested hit in one or more screens of this group.
p53ts 32C kill = cytotoxicity in p53ts cells at permissive temperature; H1299-p53A138V at 32C, ATP luminescence viability, 24 h; Potency, µM (doses to about 46.1 µM), actives largely listed as cytotoxic; hit rate 0.93% among 130,000; AID 924; note: nearly all actives have a fitted effect of over 55% in size
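Cells: H1299 p53ts (A138V), 600/well, pre-incubated 16–30 h at 37C. Cpd up to 46 uM, 24 h, 32C. Readout: ATPlite luminescence, 20 min RT. Normalization: DMSO vs tamoxifen 100 uM. AC50 by Hill equation.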
Peg3 imprint = inducers of genomic imprint erasure in mouse ES cells. mouse ES Peg3-LacZ reporter, beta-gal luminescence, 40 h. hit rate 0.02% among 110,000. AID 1948. Potency, µM (doses to about 60.7 µM), most hits filed as activators
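Each well holds 300 Peg3LacZ-Neo (maternal) female ES cells incubated 40 h at 37C, 5% CO2. LacZ is measured by BetaGlo luminescence, with AC50 and maximum efficacy derived from dose-response curves.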
p53ts 39C tox = cytotoxicity in p53ts cells at nonpermissive temperature | AID 902 | Potency, µM (highest dose often 46.1 µM), usual class: cytotoxic | hit rate 1.5% among 130,000 | H1299-p53A138V viability at 39C, ATP luminescence, 24 h; note: nearly all actives have a fitted effect of over 55% in size
Each line names hits and unclear results; the compound was inactive in the other large screens; ! = a repeat was not active. Calls come from the whole dose curve; as a rule, active = well fitted curve in the direction sought with a large enough effect; inconclusive = small, poorly fitted or top-dose-only effect, or another doubt; inactive = no such curve, though single readings can be large; an effect the other way counts as inactive or inconclusive.

CC1CC[C@@]2(OC1)OC1C(O)C3C4CC[C@H]5CC(O[C@@H]6O[C@@H](CO)[C@H](OC7OC(CO)C(O)C(OC8OCC(O)C(O)[C@H]8O)[C@@H]7O[C@@H]7OC(CO)[C@H](O)[C@@H](O[C@@H]8OC(CO)C(O)C(O)C8O)C7O)C(O)C6O)C(O)C[C@]5(C)C4CC[C@]3(C)C1C2C (some centres undefined)	p53ts 32C kill 6.3µM, p53ts 39C tox 6.3µM
O=S(=O)(NCCO)c1cc[c]([Sb])cc1	none (no result: p53ts 32C kill, p53ts 39C tox)
N[C@H](Cc1c[nH]c2ccccc12)P(=O)(O)O	Peg3 imprint 0.631µM
O=C(O)CN1CCN(CC(=O)O)CC(=O)[O][Hg][O]C(=O)C1	none
CN[C@H](Cc1ccccc1)c1cccc(OC)c1O	none
O=C(O)c1cc(O)c(O)c(O)c1	p53ts 32C kill 13µM, p53ts 39C tox 10µM
CCC(C)C(=O)c1c(O)c(C)c2oc3c(C)c(O)c(C(=O)C(C)CC)c(O)c3c2c1O (centres undefined)	p53ts 32C kill 12.6µM, p53ts 39C tox 12.6µM
C[C@]1(C(=O)O)[C@@H]2CC[C@@H](O2)[C@@]1(C)C(=O)O	none (no result: Peg3 imprint)
N[C@@H](Cc1cc(O)c(O)cc1O)C(=O)O	none (no result: Peg3 imprint)
Oc1ccc([C@H](O)C2CCCCN2)cc1O (some centres undefined)	none (no result: p53ts 32C kill, p53ts 39C tox)
COc1cc2c(cc1OC)-c1c(O)c(OC)cc3c1[C@H](C2)N(C)CC3	p53ts 32C kill 32µM, p53ts 39C tox inconclusive
Cc1cc(Cc2cc(C)c(N)cc2N)c(N)cc1N	Peg3 imprint inconclusive
C=CCN1CC[C@@]23CCCC[C@@H]2[C@@H]1Cc1ccc(O)cc13	none (no result: Peg3 imprint)
CCN1C[C@]2(C)CC[C@@H](O)[C@]34[C@@H]5CC6[C@@H](OC)C[C@@](O)([C@H]5[C@@H]6O)[C@@H](C[C@@H]23)[C@H]14	none (no result: Peg3 imprint)
CN[C@@H]1C[C@@H](c2ccc(Cl)c(Cl)c2)c2ccccc21	p53ts 32C kill 20µM, p53ts 39C tox 12.6µM
CCC(=O)OC1CCC2C3CCC4=CC(=O)CC[C@@]4(C)C3CC[C@]12C (some centres undefined)	none (no result: p53ts 32C kill, p53ts 39C tox)
COc1ccc(C(=O)O)cc1OC	none
O=S1OCC2C(CO1)C1(Cl)C(Cl)=C(Cl)C2(Cl)C1(Cl)Cl (centres undefined)	none
CC(=O)[C@@H]1CC[C@H]2[C@H]3CC[C@H]4C[C@@H](O)CC[C@]4(C)[C@@H]3CC[C@]12C	none (no result: Peg3 imprint)
CCCC[N+]1(C)[C@@H]2CC(OC(=O)[C@@H](CO)c3ccccc3)C[C@H]1[C@H]1O[C@H]12 (some centres undefined)	none (no result: Peg3 imprint)
CNCCc1ccc(O)c(O)c1	p53ts 32C kill inconclusive, p53ts 39C tox 20µM
O=C(O)[C@H]1CCN1	none (no result: Peg3 imprint)
CC[C@@H]1CN2CCc3cc(OC)c(OC)cc3[C@H]2C[C@@H]1C[C@@H]1NCCc2cc(OC)c(OC)cc21	p53ts 39C tox inconclusive (no result: Peg3 imprint)
COc1cc2c(cc1OC)[C@@]13CCN4C=C5CCO[C@H]6CC(=O)N2[C@@H]1C6[C@H]5C[C@H]43 (some centres undefined)	none (no result: p53ts 32C kill, p53ts 39C tox)
CC1CC[C@@]2(OC1)O[C@@H]1[C@@H](O)[C@H]3C4CC[C@H]5C[C@@H](O[C@@H]6O[C@H](CO)[C@H](O[C@@H]7O[C@H](CO)[C@@H](O)[C@H](O[C@@H]8OC[C@@H](O)[C@H](O)[C@H]8O)[C@H]7O[C@@H]7O[C@H](CO)[C@@H](O)[C@H](O[C@@H]8O[C@H](CO)[C@@H](O)[C@H](O)[C@H]8O)[C@H]7O)[C@H](O)[C@H]6O)[C@H](O)C[C@]5(C)C4CC[C@]3(C)[C@H]1[C@@H]2C (some centres undefined)	p53ts 32C kill 13µM, p53ts 39C tox 13µM
CCCCCCC(C)(C)c1ccc([C@@H]2C[C@H](O)CC[C@@H]2CCCO)c(O)c1	p53ts 32C kill 13µM, p53ts 39C tox 6.3µM
c1ccc(C(OCCN2CCNCC2)c2ccccc2)cc1	none
Cc1ccc(-n2nc3ccc(NC(=O)COc4ccccc4C)cc3n2)cc1	none
CCCCCCCCCCCCCC(=O)O[C@H]1[C@@H](C)[C@@]2(O)[C@@H](C=C(CO)C[C@]3(O)C(=O)C(C)=C[C@@H]23)C2C(C)(C)[C@]21OC(C)=O (some centres undefined)	p53ts 32C kill inconclusive, p53ts 39C tox 15.8µM (no result: Peg3 imprint)
O=C(COC(=O)c1cccc(NC(=O)c2ccc(Br)cc2)c1)c1ccc(Br)cc1	Peg3 imprint inconclusive, p53ts 39C tox inconclusive
Oc1ccc2c3c1O[C@@H]1c4[nH]c5c(c4C[C@@]4(O)[C@@H](C2)N(CC2CC2)CC[C@]314)C[C@]1(O)[C@@H]2Cc3ccc(O)c4c3[C@@]1(CCN2CC1CC1)[C@H]5O4	none (no result: Peg3 imprint)
COc1ccc(CCN2CCC(CNC(=O)c3cnn(-c4ccc(C)cc4)c3C3CCN(C(=O)OC(C)(C)C)CC3)CC2)cc1	p53ts 32C kill inconclusive, p53ts 39C tox inconclusive
Cc1cc(NC(=O)c2cc(-c3cccc(Cl)c3)on2)nn1Cc1ccc(Cl)cc1	p53ts 39C tox inconclusive
CC[C@H](CO)NC(=O)[C@@H]1C=C2c3cccc4[nH]cc(c34)C[C@@H]2N(C)C1	none (no result: Peg3 imprint)
COc1ccc2c(c1)-c1nc(NC(=O)c3ccc(Cl)cc3)sc1CC2	p53ts 32C kill inconclusive, p53ts 39C tox 10µM
Cc1ccc(NC(=[OH+])c2cc3ccccc3cc2O)c(C)c1.Cc1ccc(NC(=[OH+])c2cc3ccccc3cc2O)c(C)c1.[Ni]	none
CC[n+]1c(-c2ccccc2)c2cc(N)ccc2c2ccc(N)cc21	p53ts 32C kill 3.98µM!, p53ts 39C tox 2.51µM
[O]=[Cr](=[O])([OH])[O][Cr](=[O])(=[O])[OH]	p53ts 39C tox 10µM
C[C@H]1C2C=C[C@H]1[C@@H](C(=O)O)[C@@H]2c1c2ccc(=O)c(O)c-2oc2c(O)c(O)ccc12	none (no result: p53ts 32C kill, p53ts 39C tox)
NC1=NC([S][Hg][c]2ccc(N)cc2)c2ncn([C@@H]3O[C@H](CO)[C@@H](O)[C@@H]3O)c2N1 (some centres undefined)	none (no result: p53ts 32C kill, p53ts 39C tox)
CNc1ccc2oc(C[C@H]3O[C@]4(CC[C@H]3C)O[C@H]([C@H](C)C(=O)c3ccc[nH]3)[C@H](C)C[C@H]4C)nc2c1C(=O)O	p53ts 32C kill 3.98µM, p53ts 39C tox 3.16µM
CCOC(=O)c1ccc(N2C(=O)c3n[nH]c(-c4cccs4)c3C2c2ccc(C(C)(C)C)cc2)cc1 (centres undefined)	p53ts 32C kill inconclusive, p53ts 39C tox 15.8µM
COc1c(CC=C(C)C)c2c(c3oc(=O)c(-c4ccc(O)cc4)c(O)c13)C=CC(C)(C)O2	none
CN(C)CCCc1c[nH]c2ccccc12	none
C[C@@]12CC[C@H]3[C@@H](CCC4=C(O)C(=O)CC[C@]43C)[C@H]1CCC2=O	none (no result: Peg3 imprint)
COc1ccc2nc(N3CCN(C(=O)CS(=O)(=O)c4ccc(C)cc4)CC3)sc2c1	p53ts 32C kill 11.2µM, p53ts 39C tox 7.94µM
C#CCN[C@@H](C)Cc1ccccc1	none (no result: Peg3 imprint)
CCN(CC)c1ncnc2c1ncn2[C@@H]1O[C@@H](COP(=O)(O)OP(=O)(O)C(Br)(Br)P(=O)(O)O)[C@H](O)[C@@H]1O	none (no result: Peg3 imprint)
CN1CC[C@]2(C)c3cc(O)ccc3N(C)[C@@H]12	p53ts 32C kill 20µM, p53ts 39C tox 25µM
COc1ccc(C(=O)Nc2ccc(Cl)cc2C(=O)c2ccccc2)c(OC)c1	none
C[CH2][Hg][S]c1ccccc1C(=O)O	p53ts 32C kill 1µM, p53ts 39C tox 1.3µM
NC(=O)CI	p53ts 32C kill 6.3µM, p53ts 39C tox 5µM
CC1=NN(c2ccccc2)C(=O)[C@@H]1N=Nc1ccc([As](=O)(O)O)c(O)c1	none
